# From PubChem BioAssay (Tox21)
# Several values for one entry are separate records, joined by “and”; a condition that tells them apart may be missing. Equal entries are not always repeated. Inconclusive results are not listed. Where a call stands in place of a potency, no number is given. More than one record can exist for a structure, and the calls need not agree. Activity calls are given as the source filed them. Unless noted, calls come from the whole dose curve; as a rule, active = well fitted curve in the direction sought with a large enough effect in the repeat runs; inconclusive = weak or mixed curves; inactive = no such curve, though single readings can be large; an effect the other way counts as inactive or inconclusive.
# Assays:
# [1] = qHTS assay to identify small molecule agonists of the peroxisome proliferator-activated receptor delta (PPARd) signaling pathway - cell viability counter screen (AID 743211); note: nearly all actives have a fitted effect of over 55% in size; note: potency is the fitted concentration of half-maximal effect
# Summary of the method: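 Viability was measured as CellTiter-Glo luminescence (30 min, room temperature) in the same wells as the beta-lactamase readout. GeneBLAzer PPARd UAS-bla HEK293H cells received compound after 5 h plating and were incubated 17 h at 37 C.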
# [2] = qHTS assay to identify small molecule antagonists of the peroxisome proliferator-activated receptor delta (PPARd) signaling pathway - cell viability counter screen (AID 743213); note: nearly all actives have a fitted effect of over 50% in size; note: potency is the fitted concentration of half-maximal effect
# Summary of the method: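 Cytotoxicity counter screen: CellTiter-Glo luminescence read 30 min after addition, in the same wells as the reporter assay. There, PPARd UAS-bla HEK293H cells (3000/well) were treated 17 h at 37 C with compound and 300 nM L165041.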
# [3] = qHTS assay to identify small molecule agonists of the farnesoid-X-receptor (FXR) signaling pathway - cell viability counter screen (AID 743218); note: nearly all actives have a fitted effect of over 45% in size; note: potency is the fitted concentration of half-maximal effect
# Summary of the method: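 Readout: CellTiter-Glo luminescence, 30 min RT, multiplexed after the FXR-bla FRET reading. HEK 293T FXR-UAS-bla cells received compound 5 h post-plating and were incubated 16 h at 37 C.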
# [4] = qHTS assay to identify small molecule antagonists of the farnesoid-X-receptor (FXR) signaling pathway - cell viability counter screen (AID 743221; active = well fitted cell-killing curve with a large enough effect in the repeat runs, not every such curve was filed as active; note: nearly all actives have a fitted effect of over 50% in size; note: potency is the fitted concentration of half-maximal effect)
# Summary of the method: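 Cytotoxicity counter screen run in the FXR-bla reporter wells: HEK 293T cells exposed to compound with 50 uM (final) chenodeoxycholic acid for 16 h, 37 C, then viability measured by CellTiter-Glo luminescence after 30 min, room temperature.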
# [5] = molecular target: Vitamin D3 receptor (Homo sapiens) (UniProt P11473); experiment: qHTS assay to identify small molecule antagonists of the vitamin D receptor (VDR) signaling pathway (AID 743223; active = well fitted inhibition curve with a large enough effect in the signal ratio in the repeat runs, not every such curve was filed as active; the % refers to the signal ratio)
# Summary of the method: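 Antagonist mode: compound added to VDR-bla cells alongside agonist 1alpha,25-dihydroxyvitamin D3 (3 nM final), incubation 16 h at 37C. Read-out is LiveBLAzer FRET fluorescence, 2 h at room temperature.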
# [6] = molecular target: Bile acid receptor (Homo sapiens) (UniProt Q96RI1); experiment: qHTS assay to identify small molecule agonists of the farnesoid-X-receptor (FXR) signaling pathway (AID 743220; active = well fitted activation curve with a large enough effect in the signal ratio in the repeat runs, not every such curve was filed as active; the % refers to the signal ratio)
# Summary of the method: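 FXR-UAS-bla HEK 293T cells carrying a UAS-driven beta-lactamase reporter were plated for 5 h at 37C/5% CO2, then exposed to DMSO-dissolved Tox21 10K compounds for 16 h at 37C. A LiveBLAzer B/G FRET substrate was loaded for 2 h at room temperature before fluorescence reading.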
# [7] = molecular target: Vitamin D3 receptor (Homo sapiens) (UniProt P11473); experiment: qHTS assay to identify small molecule agonists of the vitamin D receptor (VDR) signaling pathway (AID 743222; calls by dose curve)
# Summary of the method: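 Following 4 h attachment at 37C, VDR-bla cells (2,000 per well) received DMSO-dissolved compounds or controls. After 16 h incubation, LiveBLAzer B/G FRET substrate was added and fluorescence read 2 h later at room temperature.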
# [8] = molecular target: Peroxisome proliferator-activated receptor delta (Homo sapiens) (UniProt Q03181); experiment: qHTS assay to identify small molecule antagonists of the peroxisome proliferator-activated receptor delta (PPARd) signaling pathway (AID 743215; active = well fitted inhibition curve with a large enough effect in the signal ratio in the repeat runs, not every such curve was filed as active; the % refers to the signal ratio;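 note: cells stimulated with agonist L165041 at 300 nM final during compound exposure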; note: potency is the fitted concentration of half-maximal effect)
# Summary of the method: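 Fluorescence from cleaved LiveBLAzer B/G FRET substrate (2 h, room temperature) reports PPARd-driven beta-lactamase in HEK293H UAS-bla cells. Cells had been treated 17 h at 37 C with compound plus 300 nM final L165041.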
# [9] = molecular target: Bile acid receptor (Homo sapiens) (UniProt Q96RI1); experiment: qHTS assay to identify small molecule antagonists of the farnesoid-X-receptor (FXR) signaling pathway (AID 743217; active = well fitted inhibition curve with a large enough effect in the signal ratio in the repeat runs, not every such curve was filed as active; the % refers to the signal ratio)
# Summary of the method: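 FRET fluorescence after 2 h room-temperature LiveBLAzer loading gives the readout. Prior step: FXR-bla HEK 293T cells, seeded and incubated 5 h, received test compounds plus 50 uM final CDCA for 16 h at 37 °C.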
# Sequence of Vitamin D3 receptor (Homo sapiens) (P11473 whole entry, looked up): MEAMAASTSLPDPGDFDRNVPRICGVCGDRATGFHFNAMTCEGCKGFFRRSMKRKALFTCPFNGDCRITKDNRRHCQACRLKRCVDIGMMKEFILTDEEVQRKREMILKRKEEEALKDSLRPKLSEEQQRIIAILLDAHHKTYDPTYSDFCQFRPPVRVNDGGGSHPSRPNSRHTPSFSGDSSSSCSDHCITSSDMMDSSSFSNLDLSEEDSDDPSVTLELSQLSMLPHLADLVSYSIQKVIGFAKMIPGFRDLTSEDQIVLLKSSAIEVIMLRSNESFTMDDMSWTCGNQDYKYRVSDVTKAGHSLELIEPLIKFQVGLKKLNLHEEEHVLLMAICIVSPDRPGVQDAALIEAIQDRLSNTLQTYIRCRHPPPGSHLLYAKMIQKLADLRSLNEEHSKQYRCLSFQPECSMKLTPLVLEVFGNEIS
# Sequence of Peroxisome proliferator-activated receptor delta (Homo sapiens) (Q03181 whole entry, looked up): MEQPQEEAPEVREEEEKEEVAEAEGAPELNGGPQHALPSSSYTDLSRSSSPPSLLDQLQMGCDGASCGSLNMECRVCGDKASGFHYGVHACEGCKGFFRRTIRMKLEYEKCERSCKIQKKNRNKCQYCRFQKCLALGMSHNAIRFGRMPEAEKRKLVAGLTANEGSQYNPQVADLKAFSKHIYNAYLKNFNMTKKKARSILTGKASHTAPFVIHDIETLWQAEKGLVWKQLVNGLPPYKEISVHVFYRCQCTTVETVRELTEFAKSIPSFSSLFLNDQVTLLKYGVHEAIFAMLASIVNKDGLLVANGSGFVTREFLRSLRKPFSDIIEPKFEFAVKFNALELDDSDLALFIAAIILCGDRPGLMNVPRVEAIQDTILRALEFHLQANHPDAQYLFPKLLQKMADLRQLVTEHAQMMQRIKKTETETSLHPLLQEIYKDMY
# Sequence of Bile acid receptor (Homo sapiens) (Q96RI1 whole entry, looked up): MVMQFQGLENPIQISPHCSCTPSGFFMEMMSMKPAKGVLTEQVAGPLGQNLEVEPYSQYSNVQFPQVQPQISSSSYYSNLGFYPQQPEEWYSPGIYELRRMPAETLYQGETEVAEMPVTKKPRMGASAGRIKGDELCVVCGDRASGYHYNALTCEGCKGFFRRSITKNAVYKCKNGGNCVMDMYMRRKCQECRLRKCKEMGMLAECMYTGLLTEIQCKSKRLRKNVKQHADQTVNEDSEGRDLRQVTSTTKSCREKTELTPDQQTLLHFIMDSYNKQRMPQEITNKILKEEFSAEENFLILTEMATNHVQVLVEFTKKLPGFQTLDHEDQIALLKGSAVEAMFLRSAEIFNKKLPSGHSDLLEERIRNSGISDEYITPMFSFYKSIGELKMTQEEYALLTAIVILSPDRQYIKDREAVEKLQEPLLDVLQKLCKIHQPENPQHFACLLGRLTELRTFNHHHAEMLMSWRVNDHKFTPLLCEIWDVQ
SMILES,Potency [1],Potency [2],Potency [3],Potency [4],Potency [5],Potency [6],Potency [7],Potency [8],Potency [9]
[Cl][Hg][c]1ccccc1,0.977 µM (active),2.19 µM (active),1.55 µM (active),1.38 µM (active),–,–,–,–,–
CN(C)CCc1c[nH]c2ccccc12,inactive,inactive,inactive,inactive,inactive,–,–,–,–
CC1(C)[C@H](/C=C2\CCSC2=O)[C@@H]1C(=O)OCc1coc(Cc2ccccc2)c1,inactive,inactive,inactive,inactive,–,–,–,–,–
CC(O)C(=O)[O][Hg][c]1ccccc1 (configuration not stated),1.38 µM (active),1.95 µM (active),1.23 µM (active),2.75 µM (active),–,–,–,–,–
CCC(OC(C)=O)C(CC(C)NC)(c1ccccc1)c1ccccc1 (configuration not stated),15.5 µM (active),30.9 µM (active),61.6 µM (active),69.2 µM (active),–,inactive,inactive,–,–
Cc1ccc2cc3c(ccc4ccccc43)c3c2c1CC3,inactive,inactive,inactive,inactive,inactive,–,–,–,–
CC(=O)[O-].CC(=O)[O-].O.O.[Zn+2],inactive,inactive,inactive,inactive,–,–,–,–,–
COP(=O)(OC)Oc1ccc([N+](=O)[O-])cc1,inactive,inactive,inactive,inactive,–,–,inactive,–,–
N#CC(C#N)=NNc1cccc(Cl)c1,8.71 µM (active),8.71 µM (active),5.49 µM (active),6.92 µM (active),–,–,–,–,–
O.O.O.O.O.O.O=S(=O)([O-])[O-].[Ni+2],inactive,inactive,inactive,inactive,–,–,–,–,–
CCCCCCCCCCCCCCn1cc[n+](C)c1,24.6 µM (active) and 21.6 µM (active) and inactive,–,21.9 µM (active) and inactive,24.6 µM (active) and 54.4 µM (active) and inactive,inactive,inactive,–,inactive,–
CC(C)[C@@H](Nc1ccc(C(F)(F)F)cc1Cl)C(=O)OC(C#N)c1cccc(Oc2ccccc2)c1 (some centres not stated),inactive,–,inactive,inactive,–,inactive,inactive,–,–
CCCCn1cc[n+](C)c1.[Cl][Fe-]([Cl])([Cl])[Cl],inactive,–,inactive,inactive,–,–,–,–,–
O=c1c2ccccc2c(=O)c2c1cc(Cl)c1[nH]c3c([nH]c12)c(Cl)cc1c(=O)c2ccccc2c(=O)c13,inactive,–,inactive,inactive,inactive,inactive,–,inactive,inactive
CCOP(=O)(OCC)Oc1nc(Cl)c(Cl)cc1Cl,38.7 µM (active),–,–,–,–,–,inactive,12.2 µM (active),–
CCN(CC)C(=O)N[C@@H]1C=C2c3cccc4[nH]cc(c34)C[C@@H]2N(C)C1,inactive,inactive,–,inactive,–,inactive,–,–,–
CN1C(=O)[C@@H](NC(=O)c2cc3ccccc3[nH]2)N=C(c2ccccc2)c2ccccc21,inactive,inactive,inactive,inactive,inactive,–,–,–,–
O=C1C[C@@H]2OCC=C3CN4CC[C@]56c7ccccc7N1[C@H]5[C@H]2[C@H]3C[C@H]46,inactive,inactive,–,inactive,–,–,–,–,–
O=[N+]([O-])[O-].[Tl+],inactive,–,inactive,inactive,–,–,–,–,–
CN1CCc2cc3c(cc2C1O)OCO3 (configuration not stated),inactive,–,inactive,inactive,–,–,–,–,–
COP(=S)(OC)Oc1nc(Cl)c(Cl)cc1Cl,inactive,–,inactive,inactive,–,inactive,–,–,inactive
Brc1cccc(-c2ccccc2)c1,inactive,–,inactive,inactive,inactive,inactive,inactive,–,inactive
CNC(=O)CSP(=O)(OC)OC,inactive,–,inactive,inactive,–,inactive,–,inactive,inactive
O=c1[nH]c2cc(Cl)ccc2n1C1CCNCC1,inactive,–,inactive,inactive,inactive,inactive,–,inactive,inactive
CCCC[N+]1(C)CCCC1 (tested in a mixture with another compound),inactive,–,inactive,inactive,–,–,–,–,–
O=NN(CCO)CCO,inactive,–,inactive,inactive,inactive,inactive,inactive,–,inactive
